13 compounds from PubChem BioAssay (NCATS) can be followed below.

Values without a mark were called inactive. Results filed as inconclusive are left out. Activity calls are given as the source filed them. Unless noted, calls follow the shape of the dose curve; as a rule, active = well fitted curve in the direction sought with a large enough effect; inconclusive = small, poorly fitted or top-dose-only effect, or another doubt; inactive = no such curve, though single readings can be large; an effect the other way counts as inactive or inconclusive.

For assay [1], the target named is Calcium and integrin-binding protein 1 (Homo sapiens) (UniProt Q99828). In words: Primary qHTS for Identification of Calcium Integrin Binding Protein 1 (CIB1) Competitor (AID 1508620).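 Also: GST tagged CIB1 binding a fluorescein labelled alphaIIb integrin peptide tracer; top concentration of the series differs between compounds; % is scaled to controls: 0 for no effect and ±100 for the full control effect.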 In short, it runs like this: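 Fluorescence polarization competition: CIB1-GST (1 uM final) preincubated with compound 15 min at room temperature, then FITC-labeled alphaIIb peptide (100 nM final) added for another 15 min. Polarization read at Ex 480/Em 540.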

The target in assay [2] is N-terminal Xaa-Pro-Lys N-methyltransferase 1 (Homo sapiens) (UniProt Q9BV86). Put plainly: Confirmatory qHTS for Inhibitors of N-terminal methyltransferase 1 (NTMT1): MTaseGlo Assay (AID 1645874). Also: potency is read from the fitted curve at half-maximal effect; nearly all actives have a fitted effect of over 65% in size. In a few lines:
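Enzyme mix (125 nM NTMT1, 100 uM SAM) + compound, 15 min RT; + 1 uM SPKRIA, 30 min RT, dark; MTase-Glo reagent 30 min, detection solution 30 min; luminescence. % inhibition vs no-enzyme/DMSO controls, 4-parameter Hill fit.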

The target in assay [3] is Rap guanine nucleotide exchange factor 3 (Homo sapiens) (UniProt O95398). Put plainly: Confirmatory qHTS for agonist of cAMP-regulated guanine nucleotide exchange factor 3 (EPAC1) (AID 1645881).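 Also: EPAC1 catalysed release of BODIPY-GDP from Rap1B seen as fluorescence loss; 100% = effect of cAMP agonist control; nearly all actives have a fitted effect of over 75% in size.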
Assay [4] addresses Rap guanine nucleotide exchange factor 4 (Homo sapiens) (UniProt Q8WZA2). Put plainly: Confirmatory qHTS for agonist of cAMP-regulated guanine nucleotide exchange factor 4 (EPAC2) (AID 1645884).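 Also: nucleotide exchange releases bodipy-GDP from Rap1 and this lowers its fluorescence; % is scaled to controls: 0 for no effect and ±100 for the full control effect; nearly all actives have a fitted effect of over 65% in size.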
For assay [5] the target is unchanged. Put plainly: Confirmatory qHTS for antagonist of cAMP-regulated guanine nucleotide exchange factor 4 (EPAC2) (AID 1645885). Also: nearly all actives have a fitted effect of over 25% in size.
In assay [6] the target is Rap guanine nucleotide exchange factor 3 (Homo sapiens) (UniProt O95398). Put plainly: Counterscreen qHTS for antagonist of cAMP-regulated guanine nucleotide exchange factor 3 (EPAC1) (AID 1645888). Also: % of control where 0% means no effect. In short, it runs like this:
(§1)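 Measured: fluorescence of BODIPY-GDP bound to Rap1B, which falls as exchange proceeds. Conditions include 50 uM competing GDP, 5 and 30 min reads, and a later cAMP challenge for antagonist detection.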

The target is the same in assay [7]. In words: Counterscreen qHTS for agonist of cAMP-regulated guanine nucleotide exchange factor 3 (EPAC1) (AID 1645889). Also: % of control where 0% means no effect; nearly all actives have a fitted effect of over 40% in size. In short, it runs like this: as §1
Assay [8] is described as follows: AP1 Signaling Pathway (AID 357; active = well fitted curve in either direction with a large enough effect, not every such curve was filed as active;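 also: ME-180 reporter cells stimulated with EGF at its EC50 level; % is scaled to controls: 0 for no effect and ±100 for the full control effect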). The following applies: ME-180 AP-1-bla reporter, EGF-induced, beta-lactamase ratio, 5 h; at 7.69 µM (top of the series) unless noted. In a few lines:
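Titration-series screen for positive or negative modulators of EC50 EGF-induced signaling in ME-180 cells carrying an AP-1-driven beta-lactamase reporter. After 5 hours at 37 degrees Celsius, CCF4 460nm/530nm emission ratio gave %Activity; AC50 values derived.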

A short description of assay [9]: NFAT Signaling Pathway (AID 444; active = well fitted curve in either direction with a large enough effect, not every such curve was filed as active;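 also: carbachol stimulus at about its EC50 of 1 µM final; % is scaled to controls: 0 for no effect and ±100 for the full control effect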). The following applies: Jurkat NFAT-bla M1, carbachol, beta-lactamase ratio, 5 h; at 7.69 µM (top of the series) unless noted. In short, it runs like this:
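Jurkat cells carrying an NFAT-driven β-lactamase reporter and co-transfected muscarinic M1 receptor were treated with compound plus carbachol (1 uM final, an EC50 level) for 5 h at 37 °C. CCF4 loading followed for 1 h at RT; 460/530 nm ratio gave %activity.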

Assay [10] concerns the target Glucocorticoid receptor (Homo sapiens) (UniProt P04150). In words: GR-GFP Redistribution (AID 450;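 active = compounds whose dose series gives a full or clear partial fitted curve of increased nuclear translocation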; also: potency is read from the fitted curve at half-maximal effect). Particulars: U2OS GR-GFP nuclear translocation, laser cytometry, 2 h.
The target of assay [11] is Rap guanine nucleotide exchange factor 3 (Homo sapiens) (UniProt O95398). Put plainly: Confirmatory qHTS for antagonist of cAMP-regulated guanine nucleotide exchange factor 3 (EPAC1) (AID 1645880). Also: nearly all actives have a fitted effect of over 55% in size. Also: potency is read from the fitted curve at half-maximal effect.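 As to activity, negative = inhibition: plate controls were DMSO only for no effect and full effect of the ATA control for full effect.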 In short, it runs like this: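 Released BODIPY-GDP fluoresces less than Rap1-bound BODIPY-GDP; the signal is followed at 480/540 nm at 5-min intervals over 30 min, after 5 min at room temperature. Reactions contain 100 nM EPAC1, 250 nM RAP1B-BODIPY-GDP and 50 uM GDP; results are normalized to ATA and DMSO.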

Assay [12] concerns the target Glutathione peroxidase 1 (Homo sapiens) (UniProt P07203). In words: Primary qHTS Assay for Inhibitors of Recombinant Selenoprotein Glutathione Peroxidase 1 (GPX1) (AID 1845191). Also: % is scaled to controls: 0 for no effect and ±100 for the full control effect; nearly all actives have a fitted effect of over 65% in size. In short, it runs like this:
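GPX1 10 nM, GR 100 nM, GSH 1 mM, NADPH 0.5 mM, CHP 0.5 mM (final). 30-min cpd preincubation, RT. Ex340/Em450 read t=0, t=15 min.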

Assay [13] can be described thus: Stat Signaling Pathway (AID 446; active = well fitted curve in either direction with a large enough effect, not every such curve was filed as active;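 also: ME-180 cervical cancer cells given 40 pM IL-6 alongside compound; SIE-controlled beta-lactamase reporter measured as 460/530 nm FRET emission ratio; % is scaled to controls: 0 for no effect and ±100 for the full control effect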). The following applies: ME-180 (cervical carcinoma) SIE beta-lactamase reporter, IL-6 stimulated, 5 h; at 7.69 µM (top of the series) unless noted. In a few lines: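 Emission at 460 and 530 nm (excitation 405 nm) reports SIE-controlled beta-lactamase in ME-180 cells. Cells received compound with 40 pM IL-6 for 5 hrs at 37 C; data scaled between 300 pM IL-6 and 125 nM JAK-inhibitor controls.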

The nature of assay [14]: qHTS for Inhibitors of Ubiquitin-specific Protease USP2a Using CHOP2 as the Reporter: Cytotox Assay (AID 652170).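 Also: HCT116 human colon cancer cells at 600 per well; plate controls were DMSO-treated cells for no effect and wells without cells for full effect; nearly all actives have a fitted effect of over 70% in size.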 In short, it runs like this: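 Cytotoxicity read as ATP luminescence (CellTiter-Glo) after 72 hr compound treatment at 37 deg C. Cells: HCT116, 600/well in DMEM plus 10% FBS. Normalization between DMSO-treated cells and cell-free wells.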

Sequence of Rap guanine nucleotide exchange factor 4 (Homo sapiens) (Q8WZA2 whole entry, looked up): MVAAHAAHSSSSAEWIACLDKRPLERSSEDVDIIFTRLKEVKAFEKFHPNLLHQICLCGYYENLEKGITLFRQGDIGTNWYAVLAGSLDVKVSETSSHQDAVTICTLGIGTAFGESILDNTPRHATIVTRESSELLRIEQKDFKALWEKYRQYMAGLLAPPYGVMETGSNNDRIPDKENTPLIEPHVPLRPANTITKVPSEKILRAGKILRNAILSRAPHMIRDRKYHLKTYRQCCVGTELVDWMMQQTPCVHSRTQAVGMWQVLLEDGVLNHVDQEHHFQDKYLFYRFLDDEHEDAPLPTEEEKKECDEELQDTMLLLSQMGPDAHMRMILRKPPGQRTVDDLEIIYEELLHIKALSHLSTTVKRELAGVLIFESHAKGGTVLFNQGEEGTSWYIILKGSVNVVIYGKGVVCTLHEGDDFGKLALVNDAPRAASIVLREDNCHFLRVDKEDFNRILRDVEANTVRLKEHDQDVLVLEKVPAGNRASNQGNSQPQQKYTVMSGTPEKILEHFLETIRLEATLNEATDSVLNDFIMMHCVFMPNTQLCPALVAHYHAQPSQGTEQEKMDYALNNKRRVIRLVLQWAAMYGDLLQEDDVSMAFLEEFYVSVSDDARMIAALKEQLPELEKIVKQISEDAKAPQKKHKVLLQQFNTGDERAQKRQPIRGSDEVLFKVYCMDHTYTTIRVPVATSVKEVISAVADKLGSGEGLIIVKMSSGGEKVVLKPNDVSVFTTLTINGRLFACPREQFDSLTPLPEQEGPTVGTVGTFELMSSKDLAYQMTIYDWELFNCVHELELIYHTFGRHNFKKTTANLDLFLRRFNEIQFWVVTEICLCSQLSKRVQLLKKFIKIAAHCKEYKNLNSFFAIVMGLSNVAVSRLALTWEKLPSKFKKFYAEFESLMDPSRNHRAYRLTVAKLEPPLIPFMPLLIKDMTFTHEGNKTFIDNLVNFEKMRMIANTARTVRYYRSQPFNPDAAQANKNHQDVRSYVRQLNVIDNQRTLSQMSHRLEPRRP
Sequence of Calcium and integrin-binding protein 1 (Homo sapiens) (Q99828 whole entry, looked up): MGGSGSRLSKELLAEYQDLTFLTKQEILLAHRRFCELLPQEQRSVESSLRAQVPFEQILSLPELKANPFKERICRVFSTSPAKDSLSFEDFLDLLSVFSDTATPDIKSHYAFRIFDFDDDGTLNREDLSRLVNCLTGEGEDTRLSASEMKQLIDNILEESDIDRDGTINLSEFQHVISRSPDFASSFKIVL
Sequence of Rap guanine nucleotide exchange factor 3 (Homo sapiens) (O95398 whole entry, looked up): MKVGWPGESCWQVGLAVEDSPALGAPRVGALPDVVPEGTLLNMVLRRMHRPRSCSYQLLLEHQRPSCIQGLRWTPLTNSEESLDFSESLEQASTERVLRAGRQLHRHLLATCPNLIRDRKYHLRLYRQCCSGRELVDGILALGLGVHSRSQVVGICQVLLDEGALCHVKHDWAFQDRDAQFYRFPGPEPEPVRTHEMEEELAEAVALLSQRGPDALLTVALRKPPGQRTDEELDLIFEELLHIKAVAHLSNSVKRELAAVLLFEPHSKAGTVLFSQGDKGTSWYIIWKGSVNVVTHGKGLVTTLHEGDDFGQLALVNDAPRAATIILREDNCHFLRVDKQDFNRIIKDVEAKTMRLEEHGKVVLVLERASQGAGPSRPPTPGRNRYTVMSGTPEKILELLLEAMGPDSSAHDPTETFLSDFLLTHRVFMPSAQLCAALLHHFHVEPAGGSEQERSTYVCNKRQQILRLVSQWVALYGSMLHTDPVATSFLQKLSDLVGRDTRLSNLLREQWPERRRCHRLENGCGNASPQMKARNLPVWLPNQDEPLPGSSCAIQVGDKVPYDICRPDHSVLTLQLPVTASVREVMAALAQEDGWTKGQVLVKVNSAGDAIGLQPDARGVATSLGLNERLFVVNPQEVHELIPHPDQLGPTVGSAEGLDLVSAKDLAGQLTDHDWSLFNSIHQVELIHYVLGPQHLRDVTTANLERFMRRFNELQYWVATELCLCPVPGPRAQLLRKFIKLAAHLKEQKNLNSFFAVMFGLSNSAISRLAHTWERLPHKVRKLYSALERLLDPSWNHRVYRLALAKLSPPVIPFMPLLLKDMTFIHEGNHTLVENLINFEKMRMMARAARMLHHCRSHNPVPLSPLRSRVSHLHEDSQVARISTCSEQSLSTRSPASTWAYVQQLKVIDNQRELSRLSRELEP
Sequence of Glutathione peroxidase 1 (Homo sapiens) (P07203 whole entry, looked up): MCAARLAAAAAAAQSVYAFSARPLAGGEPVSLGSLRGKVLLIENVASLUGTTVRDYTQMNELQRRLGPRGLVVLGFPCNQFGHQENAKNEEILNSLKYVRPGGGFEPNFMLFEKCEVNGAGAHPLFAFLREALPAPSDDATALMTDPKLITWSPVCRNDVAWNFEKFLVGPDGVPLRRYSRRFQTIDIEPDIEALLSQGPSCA
Sequence of Glucocorticoid receptor (Homo sapiens) (P04150 whole entry, looked up): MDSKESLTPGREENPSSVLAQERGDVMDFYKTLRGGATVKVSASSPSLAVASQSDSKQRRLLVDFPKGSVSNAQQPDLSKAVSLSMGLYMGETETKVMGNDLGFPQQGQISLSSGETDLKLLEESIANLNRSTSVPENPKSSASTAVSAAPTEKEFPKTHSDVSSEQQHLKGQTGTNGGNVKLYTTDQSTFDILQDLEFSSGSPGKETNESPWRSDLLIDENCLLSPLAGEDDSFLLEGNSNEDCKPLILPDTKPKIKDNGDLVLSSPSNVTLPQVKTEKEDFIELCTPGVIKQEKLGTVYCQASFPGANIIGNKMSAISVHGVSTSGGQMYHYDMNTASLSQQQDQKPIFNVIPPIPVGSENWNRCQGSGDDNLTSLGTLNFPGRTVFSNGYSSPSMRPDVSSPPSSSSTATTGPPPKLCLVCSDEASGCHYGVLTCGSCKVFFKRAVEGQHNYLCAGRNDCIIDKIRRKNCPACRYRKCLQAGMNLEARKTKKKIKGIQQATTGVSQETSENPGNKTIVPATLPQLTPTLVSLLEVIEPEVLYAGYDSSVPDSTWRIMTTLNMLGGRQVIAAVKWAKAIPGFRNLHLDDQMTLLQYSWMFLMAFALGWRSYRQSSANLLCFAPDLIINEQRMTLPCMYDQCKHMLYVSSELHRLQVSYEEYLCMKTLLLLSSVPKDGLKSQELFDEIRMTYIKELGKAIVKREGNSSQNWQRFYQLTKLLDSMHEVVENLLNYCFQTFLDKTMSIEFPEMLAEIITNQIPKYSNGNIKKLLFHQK
Sequence of N-terminal Xaa-Pro-Lys N-methyltransferase 1 (Homo sapiens) (Q9BV86 whole entry, looked up): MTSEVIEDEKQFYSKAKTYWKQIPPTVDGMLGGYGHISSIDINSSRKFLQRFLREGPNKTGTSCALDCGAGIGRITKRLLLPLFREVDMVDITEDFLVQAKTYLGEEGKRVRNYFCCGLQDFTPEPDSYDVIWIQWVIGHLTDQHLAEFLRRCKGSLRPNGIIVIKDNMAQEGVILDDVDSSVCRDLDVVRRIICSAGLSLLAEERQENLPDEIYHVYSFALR

Turning to `CNc1nc(C#N)c(-c2cccc3ccccc23)o1`, the Potency result in assay [1] is “inactive”.
Consider `Cc1nc(C)c(-c2ccc3ncnc(NCc4ncc[nH]4)c3c2)s1`, for which the Potency result in assay [1] was “inactive”. In addition, the Potency in assay [2] was 39.8 µM (active).
For the compound `Fc1cc(F)cc(Nc2nc(NC3CCCC3)nc(C3CO3)n2)c1` (stereo not given), the Potency entry in assay [1] was “inactive”.
As for `CC(=O)NC(c1cc(Cl)c2ccccc2c1O)C(C)C` (stereo not given), in assay [1], the Potency entry was “inactive”. Also, the compound was called inactive in [3] and in [6]. Further, the figures for the activation in assay [4] and in [7] were 9.17% [at 17.1 µM] and 8.27% [at 30.8 µM], respectively. Moreover, in assay [5], the activity change, negative = inhibition was -39.3% [at 12.7 µM].
On to `COc1ccc(-n2c(C)c(C(C)=O)c3cc(O)ccc32)cc1`, for which the activity change, negative = inhibition in assay [8] was -14.7% [at 17.2 µM]; in [9], 1.89% [at 17.2 µM]. In assay [10], the Potency was greater than 20.6 µM. Also, the Potency result in [1] is “inactive”.
Consider `CCC(=O)NC(c1cccs1)c1cc(Cl)c2ccccc2c1O` (stereo not given), for which the Potency entry in assay [1] and in assay [11] was “inactive” in each case. Moreover, the compound was classed as inactive in assay [3] and in assay [6]. Also, the activation in [4] was 0.826% [at 17.1 µM]; in assay [7], 29.3% [at 30.8 µM]. For the same compound, the activity change, negative = inhibition in assay [5] is -13.9% [at 12.7 µM].
On to `Cc1ccc(NS(=O)(=O)c2cc3c(cc2N[C@H](C)CO)NC(=O)CC3)cc1C`, for which the Potency entry in [1] and in [12] was “inactive” in each case.
For the compound `COC(=N)c1nc2ccc3ncnc(Nc4ccc(F)cc4Br)c3c2s1`, the Potency result in [1] and in [12] was “inactive” in each case.
Take `CNc1oc(-c2cccs2)nc1C#N`: the activity change, negative = inhibition is 3.62% [at 17.2 µM] in assay [8] and 11.4% [at 17.2 µM] in assay [9]. Besides, in [13], the activity, negative = inhibition is -2.1% [at 17.2 µM]. Further, the Potency in assay [10] is greater than 20.6 µM. Besides, in [1], the Potency entry is “inactive”.
In the case of `CC(=O)NC(c1ccco1)c1cc(Cl)c2ccccc2c1O` (stereo not given), the Potency result in assay [1] and in [11] was “inactive” throughout. Moreover, the outcome in assay [3] and in assay [6] was inactive. In [4], the activation was 3.62% [at 17.1 µM].
Take `CCN(CC)C(=O)CC(c1ccc2c(c1)OCO2)c1c(O)cc(OC)cc1OC` (stereo not given): the Potency entry in assay [1], in assay [11] and in assay [5] was “inactive” each time. Further, the compound was called inactive in assay [3], in assay [4] and in assay [6].
For `CN(C(=O)c1cn2c(-c3ccc(C(F)(F)F)cc3)cnc2cn1)c1ccc(C#N)cc1`, the Potency result in assay [1] and in assay [12] was “inactive” each time.
As for `CC(=O)NS(=O)(=O)c1ccc(NC(=O)c2cc(-c3ccc(C)c(C)c3)nc3ccccc23)cc1`, the Potency result in [14] and in assay [1] was “inactive” each time. In addition, the Potency in [11] is 44.7 µM (active). The call in assay [3] and in assay [6] was inactive. Also, the activation in assay [4] was 5.88% [at 17.1 µM]. Further, the activity change, negative = inhibition in assay [5] is -11.1% [at 12.7 µM].
